# HP1b chromo inh = inhibitors of HP1-beta chromodomain binding to methylated histone tails. AlphaScreen HP1-beta / biotin-H3K9me3 peptide binding. Potency, µM (titrated, usually from 114 µM), for the others: at the highest dose activity change, negative = inhibition, most hits filed as inhibitors. P83916. AID 540317. 390,000 tested, 0.56% active; note: nearly all actives have a fitted effect of over 70% in size
# Target sequence (P83916 whole entry, looked up): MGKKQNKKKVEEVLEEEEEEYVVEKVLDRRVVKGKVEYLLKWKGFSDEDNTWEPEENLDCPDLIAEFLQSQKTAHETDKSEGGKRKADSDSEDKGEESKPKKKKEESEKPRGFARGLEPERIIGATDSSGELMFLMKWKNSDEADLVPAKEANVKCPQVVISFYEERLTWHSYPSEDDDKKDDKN
#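 Compound inhibition of the preformed complex between 50 nM HP1-beta and 50 nM biotinylated H3K9me3 peptide was read by AlphaScreen. Buffer was PBS pH 7.4 with 0.01% Tween-20. Incubations ran 30 min at room temperature, with 10 ug/mL donor/acceptor beads.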
# Sfp inh = blocks B. subtilis Sfp PPTase activity; Q9F4F7; Biochemical Sfp PPTase activity, qHTS; Potency, µM, for inactives: largest response in the series, negative = inhibition, hits mostly inhibitors; 310,000 tested, 3.5% active;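 note: the enzyme is Sfp with the accession as filed and its product quenches rhodamine fluorescence; 0% = enzyme reaction without inhibitor and -100% = no enzyme wells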
#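 Sfp 15 nM + cpd, 15 min RT; start w/ rhodamine-CoA 5 uM, BHQ-2-YbbR 12.5 uM (final); 50 mM Hepes pH 7.6, 10 mM MgCl2, 0.01% NP-40, 0.01% BSA; read 525/598 nm at 0 and 30 min.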
# JMJD2A Tudor = inhibitors of human JMJD2A Tudor domain; 390,000 tested, 4.4% active; AlphaScreen JMJD2A-Tudor / H3K4me3 peptide binding; O75164; Potency, µM (series often up to 114 µM), inactives show at the top dose activity change, negative = inhibition, usual class: inhibitors; note: % is set by controls: 0 for no effect and ±100 for the full control effect; nearly all actives have a fitted effect of over 50% in size
# L3MBTL1 inh = L3MBTL1 (human) inhibition; Q9Y468; AlphaScreen L3MBTL1–H3K9me1 peptide binding; Potency, µM (doses to about 57.1 µM), for the others: at the top dose activity, negative = inhibition, hits mostly inhibitors; 230,000 tested, 0.66% active; note: % is set by controls: 0 for no effect and ±100 for the full control effect; nearly all actives have a fitted effect of over 60% in size
#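 L3MBTL1 50 nM + b-AHA-H3(1-15)K9me1 75 nM, 30 min RT; compound added, 30 min RT; streptavidin donor/Ni-chelate acceptor beads 10 ug/mL each final, 30 min RT dark; AlphaScreen read.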
# G9a block = blocks human histone lysine methyltransferase G9a; G9a H3K9 monomethylation, AlphaScreen, 2 h; Potency, µM (series often up to 102 µM), without a hit: top-dose activity, negative = inhibition, actives largely listed as inhibitors; 350,000 tested, 8.8% active; note: % is set by controls: 0 for no effect and ±100 for the full control effect; nearly all actives have a fitted effect of over 75% in size
# Target sequence (Q96KQ7 913-1193 limits assumed): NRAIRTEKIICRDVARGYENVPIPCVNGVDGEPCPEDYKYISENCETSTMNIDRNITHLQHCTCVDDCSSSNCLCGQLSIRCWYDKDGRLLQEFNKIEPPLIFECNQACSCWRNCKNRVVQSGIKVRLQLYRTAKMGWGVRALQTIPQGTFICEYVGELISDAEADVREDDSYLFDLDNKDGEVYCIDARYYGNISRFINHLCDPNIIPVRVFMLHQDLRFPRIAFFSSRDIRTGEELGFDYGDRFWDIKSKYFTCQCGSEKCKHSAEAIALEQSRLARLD
#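 G9a (20 nM) preincubated 15 min RT with compounds, then 500 nM biotinylated H3K9 peptide and 20 uM SAM added; 2 h RT reaction. Monomethyl-H3K9 product detected by AlphaScreen with anti-H3K9me1 antibody, streptavidin donor and anti-rabbit IgG acceptor beads.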
# BAZ2B block = inhibitors of human BAZ2B bromodomain; Potency, µM (doses to about 114 µM), for inactives: at the highest dose activity change, negative = inhibition, actives largely listed as inhibitors; AlphaScreen BAZ2B-H3K14Ac peptide displacement; 360,000 tested, 4.4% active; AID 504333; note: % is set by controls: 0 for no effect and ±100 for the full control effect; nearly all actives have a fitted effect of over 60% in size
#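 BAZ2B 50 nM plus b-H3(5-23)K14Ac 50 nM, PBS pH 7.4/0.01% Tween-20, 30 min RT; compound added (max 110 uM), 30 min RT; streptavidin donor/Ni-chelate acceptor beads 10 ug/mL final, 20 min dark; AlphaScreen read.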
# Active calls of the source: *; ? = inconclusive; . = no result given; ! = not confirmed by another sample; [ ] = another dose, or the depositor's remark. The list is not random: actives were taken first. Their share in the collection is about 12%. Calls come from the whole dose curve; as a rule, active = well fitted curve in the direction sought with a large enough effect; inconclusive = small, poorly fitted or top-dose-only effect, or another doubt; inactive = no such curve, though single readings can be large; an effect the other way counts as inactive or inconclusive. Potency is the fitted concentration of half-maximal effect.
SMILES,HP1b chromo inh,Sfp inh,JMJD2A Tudor,L3MBTL1 inh,G9a block,BAZ2B block
COCCNC(=O)c1ccc2c(=O)n(CCc3ccccc3)c(SCC(=O)CC(=O)OC)nc2c1,45%,.,-6%,.,1%[59 µM],1%
O=[N+]([O-])c1ccccc1OCCCn1cnc2ccccc21,?,-24%,0.79µM*,1%,-143%[59 µM],22µM*
Cc1nn(-c2nnc(NC3CCCCC3)nn2)c(C)c1Br,?,3%,45µM*,?,22µM*,14µM*
O=c1ccc2cc3c(-c4ccccc4)coc3cc2o1,37%,-3%,15%,.,-12%,9%
CN1CCN(/N=C/c2ccc(N(C)c3ccccc3)cc2)CC1,-5%,2%,-32%,-9%[11.4 µM],?,35µM*
COc1ccc(S(=O)(=O)Nc2cc3c(cc2NCc2ccccc2)n(C)c(=O)n3C)cc1OC,-11%,.,?,.,13µM*,50µM*
CN(C)C(=S)NC(=NCc1ccc([N+](=O)[O-])cc1)c1ccccc1,56%,-28%,-15%,.,71µM*,-17%
O=C(Nc1ccc(N2CCCC2)cc1)c1cc([N+](=O)[O-])ccc1N1CCOCC1,?,-5%,45µM*,.,.,?
O=C(Cc1ccc([N+](=O)[O-])cc1)Nc1ccc(Cl)cc1,31%,-42%,-12%,-23%,40µM*,-12%
CS(=O)(=O)c1ccc2nc(NC(=O)c3ccco3)sc2c1,29%,2%,-4%,16%,?,9%
Clc1cccc(-c2csc(-c3nc(-c4ccc(Br)s4)cs3)n2)c1,31%,.,11%,.,16%[59 µM],0%
Cn1nc(C(=O)Nc2cc(F)ccc2F)c2c1-c1ccccc1SC2,41%,.,-16%,.,-24%[59 µM],-3%
NS(=O)(=O)c1ccc(NCc2ccccc2OCc2ccc(F)cc2)cc1,7%,-7%,-28%,1%,?,56µM*
CCOC(=O)c1c(-n2cnnn2)sc2c1CCCC2,26%,10%,6%,1%,-41%,0%
Cc1ccccc1Nc1sc(C(=O)Nc2cccc(Cl)c2)c(N)c1C(N)=O,16%,-4%,-18%,-14%,79µM*,?
COc1cc(C2NC(=O)C(C#N)=C(S)N2c2ccc(C)cc2)ccc1OC(C)C (stereo not drawn),24%,?,-16%,.,?,-35%
CCC(=O)NC(=S)Nc1ccccc1C(=O)OC,19%,0%,-12%,2%,?,5%
Cc1nccn1CCOc1ccc(Cl)cc1,?,-22%,4.5µM*,-6%,8.9µM*,45µM*
O=S(=O)(Nc1cccc2ncccc12)c1cccs1,31%,6%,56µM*,-21%,28%[59 µM],56µM*
Cc1ccc2nc(CSc3nnc(-c4ccncc4)n3C)cc(=O)n2c1,39%,10%,-7%,2%,40µM*,-17%
CN1CCN(C(=S)c2ccc(-c3cccc([N+](=O)[O-])c3)o2)CC1,-29%,-16%,50µM*,-14%,40µM*,?
CCOC(=O)c1[nH]c(C)c(/C(O)=C2\C(=O)C(=O)N(CCCN3CCOCC3)C2c2cccnc2)c1C (stereo not drawn),35%,5%,-15%,3%,22µM*,-8%
COc1ccc(-c2[nH]ncc2/C=N\NS(=O)(=O)c2ccc(Cl)cc2)cc1,19%,14%,-9%,1%,11%[12.7 µM],-11%
Cc1nnc2c(NC3CCCC3)nc3ccccc3n12,2%,-1%,-22%[57.1 µM],6%[11.4 µM],-4%,-14%
CCCC/C=C/C(NC(=O)Oc1cccc(C(F)(F)F)c1)c1ccccc1 (stereo not drawn),.,18%,.,.,.,.
SMILES,HP1b chromo inh,Sfp inh,JMJD2A Tudor,L3MBTL1 inh,G9a block,BAZ2B block
CCN(CC)C(=O)N1CCN(C)CC1,-19%,-9%,56µM*,.,14µM*!,?
CCC(C)C(=O)Nc1nc(C)c(-c2csc(Nc3cc(Cl)ccc3OC)n2)s1 (stereo not drawn),-22%,?,?,-1%,?,?
COc1cccc(NC(=S)NC(=O)c2cccnc2)c1,21%,-27%,-6%,-3%,7.9µM*,-37%
Cc1ccccc1NS(=O)(=O)c1ccc2c(c1)CCC(=O)N2,.,.,-10%,.,.,.
CCOC(=O)C(=NCCCN1CCOCC1)NNc1cccc(C(F)(F)F)c1,-18%,-13%,-33%,.,50µM*,?
CC(C)CN1CCCC2(CCN(C(=O)c3cnccn3)CC2)C1,.,23%,.,.,7%[12.7 µM],.
O=C(COC(=O)C1CCCCC1)Nc1ccc(N2CCCCC2)cc1,?,-4%,?,-28%,11µM*,?
Cn1c(SCC(=O)O)nnc1-c1ccc(NC(=O)c2ccc(Cl)c(Cl)c2)cc1,24%,12%,-8%,-3%,50µM*,-1%
COc1ccc(CC(=O)NNc2ncnc3c2cnn3C)cc1OC,47%,10%,-6%[57.1 µM],7%,?,1%
O=C(Nc1ccc2oc(-c3ccncc3)nc2c1)c1ccc(F)cc1,143%,-6%,?,.,82%,50µM*
S=C(c1cn(Cc2ccc(Br)cc2)c2ccccc12)N1CCOCC1,?,23%,25µM*,-9%,?,?
O=C(CC(c1ccccc1)c1cc(Br)ccc1O)NCC1(c2ccccc2)CCCC1 (stereo not drawn),-7%,.,-31%,.,-23%[59 µM],?
O=C(C(=O)N1CCOCC1)c1c[nH]c2ccccc12,30%,15%,-1%,-2%,.,-4%
CCOc1cc(CNCc2ccc3c(c2)OCO3)ccc1OC,46%,23%,-11%,-2%,9%[59 µM],-26%
Cc1ccccc1NC(=O)C(=O)NNC(=O)COc1ccc2ccccc2c1,39%,8%,-11%,.,-16%[59 µM],-33%
N/C(=N/OC(=O)c1cccc([N+](=O)[O-])c1)c1cccc([N+](=O)[O-])c1,5%,-1%,-25%,-8%,?,-23%
CCn1c(=N)c(C(=O)NC2CCCC2)cc2c(=O)n3cc(C)ccc3nc21,16%,.,-7%,.,11%[59 µM],5%
